Laboratory results published in PubChem BioAssay AID1053122 (Broad Institute, 2014).
Potency and affinity values are given separately. The source made the active and inactive calls.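 How the source made its calls: active means CTGF level falls with dose and the fitted half-maximal dose is at most twice the top valid dose; inconclusive means flat fit with 30 to 70% drop, or a poor fit; inactive means the rest.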

experiment: CTGF mRNA reduction in DLD1 cells – cell-based, DLD1 colon cancer, RT-qPCR, cherry-pick, dose response (AID 1053122); conditions: DLD1 CTGF mRNA (YAP1 pathway), 24 h; series mostly up to 26 µM

outcome, inactive:
Cc1ccc(S(=O)(=O)N[C@H]2C=C[C@H](CC(=O)NCc3ccc(Cl)c(Cl)c3)O[C@H]2CO)cc1
COc1ccc(CN(C)C[C@H]2Oc3ccc(NC(=O)Nc4ccc5c(c4)OCO5)cc3CC(=O)N([C@@H](C)CO)C[C@H]2C)cc1
N#Cc1cccc(-c2ccc3c(c2)[C@@H]2[C@@H](CCN2S(=O)(=O)c2ccc(F)cc2)[C@H](CO)N3)c1
Cc1ccc(S(=O)(=O)Nc2ccc3c(c2)C(=O)N([C@H](C)CO)C[C@@H](C)[C@H](CN(C)S(=O)(=O)c2cccs2)OCCCC[C@@H](C)O3)cc1
O=C([C@H]1[C@H](CO)[C@H]2Cn3c(ccc(-c4ccc(F)cc4)c3=O)[C@H]2N1Cc1cocn1)N1CCCCC1
CCC(=O)N1Cc2cc(C(=O)NCc3cccc(F)c3)nc(-c3cccc(C4=CCCC4)c3)c2[C@H]1CCO
C[C@@H]1CN([C@@H](C)CO)C(=O)c2cc(NC(=O)Nc3ccccc3)ccc2O[C@@H](C)CCCCO[C@@H]1CN(C)C(=O)Nc1ccccc1
O=C(Nc1ccc2c(c1)[C@H]1C[C@@H](CC(=O)N3CCc4ccccc4C3)O[C@@H](CO)[C@H]1O2)c1ccc2c(c1)OCO2
C[C@H](CO)N1C[C@H](C)[C@H](CN(C)Cc2ccc(Oc3ccccc3)cc2)OCc2ccccc2-c2ccccc2C1=O
O=S(=O)(Cc1ccccc1)N1CC2(C1)[C@H](c1ccccc1)[C@H](CO)N2CC1CCCC1
C[C@H]1CN([C@@H](C)CO)C(=O)c2cccc(NC(=O)c3ccc(-c4nccs4)cc3)c2O[C@@H]1CN(C)C(=O)Nc1ccc(C(F)(F)F)cc1
CN1C(=O)c2cc(NC(=O)Cc3cccs3)ccc2OC[C@@H]2O[C@@H](CC(=O)NCCc3ccncc3)CC[C@H]21
CCS(=O)(=O)Nc1ccc2c(c1)C(=O)N(C)[C@H]1CC[C@H](CC(=O)N3CCN(C)CC3)O[C@H]1CO2
O=C(Nc1ccc2c(c1)[C@H]1C[C@@H](CC(=O)N3CCc4ccccc4C3)O[C@H](CO)[C@H]1O2)c1ccc2c(c1)OCO2
CCC(=O)N1C[C@H](C)[C@@H](OC)CN(C)C(=O)c2cc(NC(=O)Nc3ccc(Cl)cc3)ccc2OC[C@@H]1C
CC(C)(C)[S@@](=O)N1Cc2cc(C(=O)NCC(F)(F)F)nc(-c3cccc(-c4cccc(F)c4)c3)c2[C@H]1CCO
Cc1cccc(-c2ccc([C@@H]3[C@@H](CO)N4CCCCN(S(=O)(=O)c5ccccc5F)C[C@@H]34)cc2)c1
CCCC#Cc1ccc([C@@H]2[C@@H](C#N)N(C(=O)CN3CCOCC3)[C@H]2CO)cc1
C[C@H](O)C#Cc1ccc([C@H]2[C@@H](CO)N3CCCCN(C(=O)c4ccc5c(c4)OCO5)C[C@@H]23)cc1
C[C@H]1CC=CC[C@@H](c2ccc(F)cc2)NC(=O)[C@H](Cc2ccccc2)N(C)C(=O)c2ccccc2O1 (mixture of isomers)
C[C@@H]1CN([C@H](C)CO)C(=O)c2ccccc2-c2ccccc2CO[C@@H]1CN(C)Cc1ccc2c(c1)OCCN2C
CC(C)(C)S(=O)N1Cc2cc(C(=O)NCc3ccc4c(c3)OCO4)nc(-c3cccc(-c4cccc(F)c4)c3)c2[C@@H]1CCO (stereo partly drawn)
CC(C)(C)[S@@](=O)N1Cc2cc(C(=O)NCCc3ccncc3)nc(-c3cccc(-c4cccc(C#N)c4)c3)c2[C@H]1CCO
C[C@@H]1CN([C@@H](C)CO)C(=O)c2ccccc2-c2ccccc2CO[C@H]1CN(C)C(=O)Nc1ccc(-c2ccccc2)cc1
CNC[C@H]1Oc2c(NC(=O)Nc3cccc4ccccc34)cccc2C(=O)N([C@H](C)CO)C[C@@H]1C
O=C(Nc1cccc(F)c1)N1CCCCN2[C@H](C1)[C@H](c1ccc(C#Cc3cccnc3)cc1)[C@@H]2CO
CC(=O)N1CCCCN2[C@@H](CO)[C@H](c3ccc(-c4ccccc4)cc3)[C@@H]2C1
O=C(Nc1ccccc1)[C@@H]1[C@@H](CO)[C@@H]2Cn3c(cccc3=O)[C@H]1N2C(=O)c1ccc(F)cc1
C[C@@H]1CN([C@@H](C)CO)C(=O)c2cccc(NC(=O)c3nc4ccccc4s3)c2O[C@H]1CN(C)C(=O)Nc1ccc2c(c1)OCO2
O=C(CC1CC1)N1CC(=O)N2[C@H](CO)[C@@H](c3ccc(C#Cc4cccc(F)c4)cc3)[C@H]2C1
CS(=O)(=O)N1CC(=O)N2[C@H](C1)[C@@H](c1ccc(C#Cc3ccc(F)cc3)cc1)[C@@H]2CO
CCNC(=O)c1cc2c(c(-c3cccc(-c4ccccc4F)c3)n1)[C@@H](CCO)N(C(=O)CC1CC1)C2
CC(C)(C)[S@](=O)N1Cc2cc(C(=O)NCc3ccccn3)nc(-c3cccc(-c4ccccc4F)c3)c2[C@@H]1CCO
COc1ccc([C@H]2C/C=C\C[C@@H](c3ccc4c(c3)OCO4)NC(=O)[C@@H](c3ccccc3)CC(=O)N2)c(OC)c1
CN1C(=O)c2cc(NS(=O)(=O)c3ccccc3F)ccc2OC[C@@H]2O[C@@H](CC(=O)NC3Cc4ccccc4C3)CC[C@@H]21
C[C@H]1CN([C@@H](C)CO)S(=O)(=O)c2ccc(-c3cncnc3)cc2O[C@@H]1CN(C)C(=O)NC1CCCC1
C[C@@H]1CN([C@@H](C)CO)C(=O)c2cc(C#Cc3ccccc3)cnc2O[C@@H]1CN(C)C(=O)c1ccccc1
Cc1ccc(S(=O)(=O)Nc2ccc3c(c2)CC(=O)N([C@H](C)CO)C[C@@H](C)[C@@H](CN(C)S(=O)(=O)c2ccccc2)O3)cc1
